Drawing on PubChem BioAssay AID651610 (Broad Institute, 2012), this text covers inhibition for 42 compounds.

Among all 360,000 compounds or so, about 3,900 (1.1%) were called active. This is one part of a sample in which actives are shown more often than they occur.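 How the source made its calls: active means mean replicate inhibition score of at least 50 and every replicate individually at or above 50; inconclusive means only one of the two criteria met; inactive means mean below 50 and not all replicates reaching 50.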

The term inhibition denotes the change of the read-out against control, counted positive when it falls.

This test is described as follows: blockers of JRFL envelope-mediated fusion – HeLa-JRFL effector, CEM21 target cells, luciferase, primary screen (AID 651610).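 Further: 0% = plate neutral controls and 100% = maraviroc near 300 nM.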 The note with it: HeLa-JRFL Env/CEM21 cell fusion, stronger effect = higher value; at 16.7 µM unless noted.
Turning to `C[C@@H]1CCCCO[C@@H](CN(C)Cc2ccc(C(=O)O)cc2)[C@@H](C)CN([C@@H](C)CO)C(=O)c2cc(NC(=O)Nc3ccc(C(F)(F)F)cc3)ccc2O1`, the inhibition was -4.94% (inactive).
Next, `O=C(Cc1ccncc1)Nc1ccc2c(c1)[C@@H]1C[C@H](CC(=O)N3CCCCC3)O[C@H](CO)[C@@H]1O2`: 9.17% (inactive); `Cc1noc(C)c1S(=O)(=O)N(C)C[C@@H]1OCCCC[C@@H](C)Oc2ccc(NC(=O)c3ccccc3)cc2C(=O)N([C@H](C)CO)C[C@H]1C`: -129% (inactive).
The same measure for `CN1CCN(C(=O)C[C@@H]2C[C@H]3c4cc(NC(=O)NC5CCCC5)ccc4O[C@H]3[C@H](CO)O2)CC1`: -16.8% (inactive); for `O=C(NCc1ccncn1)[C@@H]1[C@@H](CO)[C@@H]2Cn3c(ccc(-c4ccc(F)cc4)c3=O)[C@@H]2N1CC1CC1`: -1.91% (inactive).
Next, `COc1ccccc1CNC(=O)C1CCN(S(C)(=O)=O)CC1`: -69% [at 12.3 µM] (inactive).
For the compound `CCOc1ccc(NC(=O)CC2C(=O)N(c3ccccc3)C(=O)N2CCOC)cc1` (configuration not stated), the inhibition was -3.16% [at 12.3 µM] (inactive).
Regarding `CC1CCN(C(=O)c2cccc(S(=O)(=O)N3CCCc4ccccc43)c2)CC1`, the inhibition is 39.9% [at 12.3 µM] (inactive).
The same measure for `O=C1NC(c2ccccc2)Oc2ccccc21` (configuration not stated): -8.85% [at 12.3 µM] (inactive); for `COc1ccc(NC(=O)Nc2ccc3c(c2)C(=O)N([C@@H](C)CO)C[C@H](C)[C@@H](CN(C)S(=O)(=O)c2ccc(Cl)cc2)O3)cc1`: 7.85% (inactive); for `C[C@H](CO)N1C[C@H](C)[C@H](CN(C)S(C)(=O)=O)Oc2ncc(C3=CCCCC3)cc2C1=O`: 10.5% (inactive).
Next, `C[C@H](CO)N1C[C@H](C)[C@@H](CN(C)C(=O)c2ccccc2)OCCCC[C@H](C)Oc2ccc(NC(=O)c3ccccc3)cc2C1=O`: -52.7% (inactive).
Next, `C[C@@H]1CCCCO[C@@H](CN(C)S(=O)(=O)c2ccc(F)cc2)[C@@H](C)CN([C@@H](C)CO)C(=O)c2cc(NC(=O)Nc3ccc(F)cc3)ccc2O1`: -9.74% (inactive); `CCCCn1c(SCC(=O)NCCc2ccc(OC)c(OC)c2)nc2c1c(=O)n(C)c(=O)n2C`: 114% [at 12.3 µM] (active).
As to `CC(=O)c1ccc(S(=O)(=O)N2CCN(c3nc4c(C)c(C)ccc4cc3C#N)CC2)cc1`, the inhibition was 82.5% [at 12.3 µM] (active).
In the case of `C[C@H](CO)N1C[C@H](C)[C@H](CN(C)C)Oc2cc(C#CC3CC3)ccc2S1(=O)=O`, the inhibition was -1.04% (inactive).
Next, `O=C(C[C@H]1C[C@H]2c3cc(NC(=O)Cc4ccncc4)ccc3O[C@H]2[C@@H](CO)O1)NCc1cccc(F)c1`: 3.14% (inactive); `COC(=O)C1=C(C(=O)OC)C2C=C(C(C)C)C1C(=O)C2(C)O` (configuration not stated): -16.5% [at 12.3 µM] (inactive); `COc1ccc(C(=O)Nc2nc(-c3ccc(S(=O)(=O)N4CCOCC4)cc3)cs2)cc1`: 93.5% [at 12.3 µM] (active).
The same measure for `CCOC(=O)CNC(=O)N(C)[C@H]1C[C@H]2c3[nH]c4c(-c5ccc6c(c5)OCO6)cccc4c3CCN2C(=O)[C@H]1[C@H](C)O`: -112% [at 12.3 µM] (inactive).
The same measure for `COc1ccc2c3c([nH]c2c1)[C@H](CO)N(C(=O)Nc1ccc(F)cc1)CC31CN(S(=O)(=O)c2cccc(F)c2)C1`: -38.9% (inactive); for `CCCN(C)C[C@H]1Oc2ncc(-c3ccccc3OC)cc2C(=O)N([C@H](C)CO)C[C@@H]1C`: 16.3% (inactive); for `Cc1cc(C(=O)N2CCC(C(=O)O)CC2)c(C(F)(F)F)o1`: 87.5% [at 12.3 µM] (active).
For `CC(C)(C)N1C(=O)[C@H]2[C@@H](c3ccc(Br)cc3)N3C(=O)N(c4cccc(Cl)c4)C(=O)[C@@]3(C)[C@H]2C1=O`, the inhibition was 72.7% [at 12.3 µM] (active).
Next, `CCOC(=O)C1CCN(C(=O)COC(=O)C2CCN(S(=O)(=O)c3ccc4c(c3)OCCO4)CC2)CC1`: 29.3% [at 12.3 µM] (inactive); `CC1CCN(C(=O)c2cc3nc(C4CC4)cc(C(F)(F)F)n3n2)CC1`: 12.6% [at 12.3 µM] (inactive).
Regarding `COc1ccc(-c2nnc(SCC(=O)c3ccc4c(c3)OCCO4)o2)cc1`, the inhibition is 22.9% [at 12.3 µM] (inactive).
In the case of `CN1CCN(S(=O)(=O)c2cccc(C(=O)N3CCc4ccccc43)c2)CC1`, the inhibition was -15.7% [at 12.3 µM] (inactive).
Next, `Cc1cc(C)c2cc(CN(Cc3nnnn3Cc3ccc(F)cc3)C3CCCC3)c(=O)[nH]c2c1`: 84.5% [at 12.3 µM] (active).
With `CC[C@]1(C(=O)OC)[C@H]2C(=O)N(C)C(=O)[C@H]2[C@H]2CN(C)C(=NCc3ccccc3)N21`, the inhibition is -17.3% [at 12.3 µM] (inactive).
Next, `CCn1c(SCc2cc(=O)n3ccsc3n2)nc2ccccc21`: 9.35% [at 12.3 µM] (inactive); `CN(C)C(=O)c1cccc(-c2ccc3n(c2=O)C[C@H]2N[C@@H]3[C@@H](C(=O)NC3CCC3)[C@@H]2CO)c1`: 4.81% (inactive).
`C[C@H](CO)N1C[C@H](C)[C@@H](CN(C)S(=O)(=O)c2ccccc2F)Oc2ncc(C#Cc3ccccc3F)cc2C1=O`: the inhibition was 17.5% (inactive).
Next, `C[C@@H]1CN([C@H](C)CO)S(=O)(=O)c2ccc(C#C[C@@H](C)O)cc2O[C@H]1CN(C)C(=O)C1CCCCC1`: -6.31% (inactive); `O=S1(=O)c2c(cccc2N2CCCCC2)O[C@H](COCc2ccccc2)CN1C1CC1`: 102% [at 12.3 µM] (active).
For `CCCCn1c(SCC(=O)N2CCOCC2)nc2c1c(=O)n(C)c(=O)n2C`, the inhibition is -4.99% [at 12.3 µM] (inactive).
Next, `Cc1ccc(CN2CC(C(=O)N3CCN(S(=O)(=O)c4ccccc4)CC3)CC2=O)cc1` (configuration not stated): 64.5% [at 12.3 µM] (active).
Next, `CCCCCCCNC(=O)C1(CC2CC(c3cccc(Br)c3)=NO2)CCN(C(=O)c2cc(OCC)c(OCC)c(OCC)c2)CC1` (configuration not stated): 28.1% [at 12.3 µM] (inactive); `COc1ccc(S(=O)(=O)N2CCOCC2)cc1NC(=O)COc1ccccc1`: -4.29% [at 12.3 µM] (inactive).
The same measure for `COc1ccc(CN(C)C[C@H]2Oc3c(NC(=O)C4CCCCC4)cccc3C(=O)N([C@@H](C)CO)C[C@@H]2C)cc1`: 7.57% (inactive); for `N#C[C@H]1[C@@H](c2ccc(C3=CCCCC3)cc2)[C@@H](CO)N1C(=O)NC1CCCCC1`: 0.133% (inactive); for `CN1C(=O)c2cc(NC(=O)c3cccs3)ccc2OC[C@H]2O[C@@H](CC(=O)NCC3CC3)CC[C@@H]21`: 3.56% (inactive).
